Only some compounds are listed: those with a hit (about 2.4% of all), similar ones and a draw of the others.
SENP7 block = SENP7 protease inhibition; Q9BQF6; recombinant SENP7, Z-RLRGG-aminoluciferin luminescence, 40 min; inhibition, % at 5 µM; 330,000 tested, 1.5% active;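 active means inhibition above about 50% at the single test dose, limit read from the data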;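 further: plate controls were DMSO with enzyme for no effect and no enzyme buffer wells for full effect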
SENP8 block-1 = blocks the human protease SENP8; Q96LD8; purified SENP8, Z-RLRGG-aminoluciferin cleavage, luminescence; inhibition, % at 10 µM; 330,000 tested, 1.2% active; AID 2540; in the data active means inhibition above about 50%
Target sequence (Q96LD8 whole entry, looked up): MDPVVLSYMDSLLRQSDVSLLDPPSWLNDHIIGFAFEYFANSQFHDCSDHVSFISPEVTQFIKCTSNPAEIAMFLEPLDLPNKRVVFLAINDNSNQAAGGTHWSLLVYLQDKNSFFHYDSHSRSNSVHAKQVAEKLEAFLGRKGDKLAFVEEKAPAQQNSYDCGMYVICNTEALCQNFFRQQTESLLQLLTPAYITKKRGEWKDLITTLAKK
Platelet DG rel = platelet dense granule release activity; human platelet-rich plasma, SFLLRN dense granule ATP release, luminescence; inhibition, %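 (compounds screened at 7.5 µM in platelet-rich plasma)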; 300,000 tested, 0.22% active; AID 1663;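 active means mean replicate score, as percent of positive control, at or above 50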
SENP8 block-2 = blocks human SENP8 cleavage of Nedd8 substrate. recombinant SENP8, Nedd8 substrate fluorescence. inhibition, % at 20 µM. 360,000 tested, 0.64% active. AID 602440; in the data active means inhibition mostly above about 40%, no sharp cut-off; inactive means mostly below about 27%
SENP6 inh = SENP6 protease inhibition | AID 2599 | Q9GZR1 | Recombinant SENP6 catalytic domain, aminoluciferin luminescence | 330,000 tested, 1.8% active | inhibition, % at 10 µM;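 active means inhibition above about 50% at the single tested dose, limit read from the data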;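 further: plate controls were DMSO wells with enzyme for no effect and DMSO wells lacking enzyme for full effect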
SENP8 confirm = confirmation of human SENP8 protease inhibitors; shares compounds with SENP7 block; Recombinant SENP8, Z-RLRGG-aminoluciferin luminescence, 60 min; 6,200 tested, 40% active; AID 488912; inhibition, % at 12.5 µM;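 active means mean inhibition across replicates above about 50%, limit read from the data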
SENP6 confirm = human SENP6 inhibition, confirmed; shares compounds with SENP7 block; recombinant SENP6, Z-RLRGG-aminoluciferin luminescence; inhibition, % at 12.5 µM; 6,200 tested, 58% active
SENP7 confirm = human SENP7 inhibition, confirmed. shares compounds with SENP7 block. recombinant SENP7, Z-RLRGG-aminoluciferin luminescence, 40 min. inhibition, % at 12.5 µM. 6,200 tested, 69% active
Casp3 SENP sel = selectivity test for SENP inhibitors: human caspase-3 inhibition; purified caspase-3, Z-DEVD-aminoluciferin luminescence, 60 min; shares compounds with SENP7 block; 6,200 tested, 60% active; inhibition, % at 12.5 µM;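 active means mean inhibition above about 50%, limit read from the data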;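 further: plate controls were enzyme with DMSO for no effect and wells without caspase-3 for full effect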
Target sequence (P42574 28-227 limits assumed): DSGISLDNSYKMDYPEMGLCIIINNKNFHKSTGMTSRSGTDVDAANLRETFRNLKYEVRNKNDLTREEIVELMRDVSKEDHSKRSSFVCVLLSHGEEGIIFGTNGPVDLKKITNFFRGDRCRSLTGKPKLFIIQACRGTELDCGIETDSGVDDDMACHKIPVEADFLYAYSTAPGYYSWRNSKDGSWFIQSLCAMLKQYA
SENP luc ctr = luminescence interference (SENP counter-screen). shares compounds with SENP7 block. inhibition, % at 12.5 µM. 6,200 tested, 39% active. AID 488919. Pre-incubated SENP8/Z-RLRGG-aminoluciferin, luciferase luminescence interference;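 active means mean inhibition above about 50% when retested at one dose, limit read from the data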;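 further: plate controls were DMSO wells with completed reaction for no effect and substrate without enzyme for full effect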
* = called active by the depositor; x = no result given.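 How the source made its calls, unless noted: active means mean inhibition above about 50% in the one-dose retest (limit read from the data); inactive means the rest.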

SMILES | SENP7 block | SENP8 block-1 | Platelet DG rel | SENP8 block-2 | SENP6 inh | SENP8 confirm | SENP6 confirm | SENP7 confirm | Casp3 SENP sel | SENP luc ctr
COc1cc(C(=O)N=c2sc3c(C)ccc(OC)c3n2C)cc(OC)c1OC | 76.9* | 8.5 | 0.7 | -396.6 | 24.4 | 7.4 | 5.6 | 22.8 | -0.3 | -11.0
CC(=O)c1cccc(NC(=O)c2ccoc2C)c1 | -3.4 | -1.3 | -4.0 | 10.4 | 1.0 | x | x | x | x | x
C=CCNC(=O)C1CC(=O)N(c2ccc(OCc3ccc(F)cc3)cc2)C1 (configuration not stated) | 91.0* | 79.4* | 17.8 | 7.9 | 92.1* | 64.7* | 86.4* | 96.1* | 88.1* | 23.1
N/C(=N\OC(=O)c1ccco1)c1cccnc1 | 15.3 | -6.0 | 2.7 | -2.6 | 26.3 | x | x | x | x | x
Cc1cc(C)c(C(O)c2ncc(-c3ccccc3Cl)[nH]2)c(C)c1 (configuration not stated) | x | x | x | 16.4 | x | x | x | x | x | x
CCOC(=O)COc1ccc(-c2nnc(-c3ccccc3)o2)cc1 | 74.1* | 26.5 | 9.9 | -35.4 | 78.5* | 48.6 | 49.0 | 68.4* | 72.4* | 13.8
COc1cc(C(C#N)N2N=C(c3ccccc3)CC2c2ccccc2)ccc1O (configuration not stated) | 78.5* | 20.6 | -0.6 | 22.2 | 65.9* | -4.2 | -1.7 | 4.4 | 9.9 | 9.2
O=C(Nc1c(C(=O)O)[nH]c2ccc(F)cc12)c1cccc(C(F)(F)F)c1 | 6.1 | -4.7 | -2.4 | 10.6 | -7.7 | x | x | x | x | x
O=[N+]([O-])c1ccc(-c2nc(-c3ccncc3)no2)cc1 | 5.5 | 1.6 | -23.4 | 37.7 | 9.6 | x | x | x | x | x
CCn1c(SCC(=O)O)nnc1-c1ccccc1 | -9.8 | -1.9 | 1.0 | 24.1 | 2.5 | x | x | x | x | x
CC(C)(C)C(=O)COC(=O)c1cccc(NC(=O)c2ccco2)c1 | 2.8 | -6.5 | 0.1 | 17.6 | -6.7 | x | x | x | x | x
CCC(=O)c1ccc(OC(=O)N2CCOCC2)cc1 | -4.6 | -1.9 | -1.6 | 22.8 | -0.2 | x | x | x | x | x
Cc1ccc(N=Cc2c(C)[nH]n(-c3nc4ccccc4[nH]3)c2=O)cc1 | 95.0* | 86.2* | 45.3 | 13.8 | 93.9* | 87.8* | 54.9* | 93.6* | 95.2* | 90.5*
COCC(C)NC(=O)c1noc2c1CCc1cc(OC)ccc1-2 (configuration not stated) | 51.6* | 12.5 | 6.4 | 1.8 | 53.1* | 36.0 | 14.3 | 73.9* | 73.3* | 60.5*
COC(=O)c1ccc(-c2nc3cc(N)ccc3o2)cc1 | 72.9* | 68.9* | 5.6 | -176.5 | 85.0* | 24.2 | 26.6 | 74.0* | 54.5* | 6.3
CCc1nnc(NC(=O)c2ccc(COc3ccccc3Cl)o2)s1 | -3.7 | 1.2 | -7.8 | 8.0 | -13.7 | x | x | x | x | x
CCN1CCN(C2=C(NS(=O)(=O)c3ccc(NC(C)=O)cc3)C(=O)c3ccccc3C2=O)CC1 | 26.3 | 27.5 | 10.4 | 62.9* | 51.9* | 8.1 | 31.4 | 9.9 | 3.7 | -3.0
CCc1cc(C(=O)Nc2ccccc2)cs1 | 75.0* | 51.7* | 3.0 | 4.6 | 67.2* | 64.4* | 66.3* | 92.3* | 80.6* | 76.7*
O=C(O)c1ccc(/C=C2/SC(=S)N(Cc3ccccc3)C2=O)cc1 | x | x | 13.0 | 17.1 | x | x | x | x | x | x
Cc1csc(NC(=O)c2cnc3ccccc3n2)n1 | 12.3 | 1.8 | 9.9 | 4.2 | 20.4 | x | x | x | x | x
O=C(NC1CCCCC1)C(Cc1ccccc1)N1C(=O)C2C3CCC(C3)C2C1=O (configuration not stated) | 79.5* | 6.0 | 7.0 | 3.4 | 7.1 | 7.0 | 5.0 | -5.2 | -5.0 | -11.9
COc1cccc(C(=O)Nc2cccc(OCC(=O)O)c2)c1 | 57.8* | 19.1 | 15.8 | 4.6 | 46.2 | 53.1* | 48.8 | 80.6* | 84.5* | 55.8*

Assay outcomes deposited in PubChem BioAssay by several laboratories.
